Rows were chosen to be rich in hits. Some 2.6% of all compounds tested hit in one or more screens of this group.
GLP-1R inv ag – inverse agonists of human GLP-1 receptor; HEK293 GLP-1R CRE-luciferase, luminescence, 24 h; GLP-1R form is constitutively active; Potency, µM (titrated, usually from 38.3 µM), for inactives: at the highest dose activity change, negative = inhibition, usual class: inhibitors; 410,000 compounds, 1.6% hits; further: on the % scale 0 is the no-effect control and ±100 the full control effect; nearly all actives have a fitted effect of over 55% in size
Target sequence (P43220 whole entry, looked up): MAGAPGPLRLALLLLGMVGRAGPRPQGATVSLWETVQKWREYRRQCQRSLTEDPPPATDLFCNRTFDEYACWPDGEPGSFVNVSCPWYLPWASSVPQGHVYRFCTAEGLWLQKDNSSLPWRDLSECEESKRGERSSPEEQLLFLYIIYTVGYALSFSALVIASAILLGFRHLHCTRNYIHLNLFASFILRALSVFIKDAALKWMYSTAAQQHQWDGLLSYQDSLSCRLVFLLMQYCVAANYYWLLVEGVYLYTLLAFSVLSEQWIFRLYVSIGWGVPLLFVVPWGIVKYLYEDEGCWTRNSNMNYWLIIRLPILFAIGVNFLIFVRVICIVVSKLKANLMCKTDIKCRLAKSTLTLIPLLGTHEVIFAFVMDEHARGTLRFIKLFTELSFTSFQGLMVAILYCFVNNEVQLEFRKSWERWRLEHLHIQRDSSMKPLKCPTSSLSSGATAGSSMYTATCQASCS
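HEK293 cells stably co-expressing a cAMP-responsive luciferase reporter and constitutively active GLP-1R were seeded, incubated 12 h, then exposed to compounds for 24 h at 37 C. Luminescence was read 12 min after detection reagent; inverse agonists lower signal.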
BRCA1 expr act – increases BRCA1 expression | 380,000 compounds, 1.1% hits | MCF7-BRCA1-FFLuc reporter, luminescence, 48 h; response scale: scaled: vehicle 0%, 10 µM genistein 100% | Potency, µM (titrated, usually from 46.1 µM), for the others: at the highest dose activation, actives largely listed as activators; further: nearly all actives have a fitted effect of over 80% in size
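Luminescence from a BRCA1-driven firefly luciferase in MCF7 cells was read after 48 h compound exposure at 37 C. Data normalized against DMSO and a 10microM genistein activation control, then curve-fitted across the titration.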
GLP-1R agonist – activates the human GLP-1 receptor | Potency, µM (doses to about 45.6 µM), inactives show at the top dose activation, most hits filed as activators | HEK293 GLP-1R CRE-luciferase, luminescence, 4-6 h; cells express a hypersensitive GLP-1R form | P43220 | 380,000 compounds, 0.007% hits; further: % of control where 0% means no effect
HEK293 tox – cytotoxic in the GLP-1 receptor inverse agonist counter-screen | 410,000 compounds, 0.13% hits | AID 624418 | HEK293 cAMP-luciferase reporter cells, luminescence, 24 h | Potency, µM (series often up to 38.3 µM), without a hit: top-dose activity change, negative = inhibition, usual class: inhibitors;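 further: loss of luciferase light is scored as toxicity; on the % scale 0 is the no-effect control and ±100 the full control effect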
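1536-well qHTS counterscreen of the MLSMR; 200 cells/uL, 12 h pre-incubation, 23 nL cpd, 24 h at 37 deg C 5% CO2, luciferase detection reagent, 12 min RT, luminescence. Inhibition = undesired.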
Starred values were filed as active, the others as inactive; i = inactive; ? = inconclusive; . = no result shown. The call rests on the fitted dose curve; in most records, active means well fitted curve in the direction sought with a large enough effect; inconclusive means small, poorly fitted or top-dose-only effect, or another doubt; inactive means no such curve, though single readings can be large; an effect the other way counts as inactive or inconclusive. Potency means the concentration at half of the fitted maximal effect.

SMILES	GLP-1R inv ag	BRCA1 expr act	GLP-1R agonist	HEK293 tox
Brc1cccc[n+]1Cc1ccc(C[n+]2ccccc2Br)cc1	.	10.1%	.	.
COc1cc2c(NC3CCN(C)CC3)nc(N3CCCN(C)CC3)nc2cc1OCCCC(C)C	.	-70.5%	.	.
Nc1cc2c3c(cccc3c1)C(=O)N(CCN1CCCC1)C2=O	?	-78.5%	-7.8%	0.0%
CCOCCCNC(=O)C1CCN(c2nc3ccc(C)cc3[nH]2)CC1	5.9%	.	.	5.6%
O=C(c1ccccc1Br)N(Cc1ccccc1)c1ccccc1	8.91µM*	-35.7%	14.7%	2.5%
CCOC(=O)Cc1c(C)nc2c(-c3ccc(OC)c(OC)c3)c(C)nn2c1C	31.6%	.	.	6.5%
COc1ccc(-n2c(=O)c3ccc(C(=O)NCc4ccc(C)cc4)cc3n(Cc3cccc(Cl)c3)c2=O)cc1	7.3%	-3.3%	-2.5%	-8.1%
Cc1cc(C)c(C)c(S(=O)(=O)N2CCSCC2)c1C	10µM*	-4.4%	-2.6%	0.3%
Cc1ccc(S(=O)(=O)N2[C@@H](c3ccc(Cl)cc3)C(C(=O)O)=CC[C@H]2c2ccc(C(C)C)cc2)cc1	6.31µM*	2.6%	-2.9%	-11.2%
CCCCCCCCNc1ccc(/C=C/c2ccnc3ccccc23)cc1	.	-2.0%	.	.
CC(=O)c1cccc(NS(=O)(=O)c2cc(-c3onc(C)c3C)ccc2C)c1	?	.	.	-14.0%
COc1cc(-c2nc3cccc(C)n3c2Nc2ccc3c(c2)OCCO3)ccc1O	2.9%	5.3%	16.4%	-22.3%
CC[C@@H](C)[C@H](CN[C@H](CNC)C(C)C)NC[C@@H](C)c1ccc(CC(C)C)cc1	?	-35.0%	-0.5%	11.2µM*
Cc1ccccc1OCC(=O)Nc1ccccc1C(=O)OCc1cc(=O)n2nc(C3CC3)sc2n1	0.1%	.	.	6.4%
CCCCCCn1c(=O)n2n(c1=O)[C@@H]1CN(S(=O)(=O)c3ccc(C)cc3)C[C@]1(O)[C@@H](OC(=O)NCc1ccccc1)C2	11.2µM*	-62.8%	-2.6%	-17.3%
COc1ccc(-c2nc(NC(=O)c3ccco3)sc2C)cc1	?	94.3%	13.0%	2.8%
COc1ccc(NC(=O)C2CCCN(c3ncnc4c3nc3n4CCCCC3)C2)c(OC)c1 (centres undefined)	5.4%	.	.	-0.9%
CC(C)(C)c1nnc(NC(=O)Nc2ccc(Cl)cc2)s1	-6.2%	86.1%	5.1%	-3.0%
CC(=O)c1cccc(NC(=O)COC(=O)c2ccccc2OCc2cccc(Br)c2)c1	.	12.7%	.	.
COc1ccc2sc(NCc3ccccc3)nc2c1	?	2.82µM*	11.6%	1.2%
Cc1ccc(NCc2cccn2-c2nnc(N3CCC(C(=O)NCCc4ccc(Cl)cc4)CC3)s2)cc1	10µM*	.	.	-13.1%
CCOC(=O)C1=CN(Cc2cccc(F)c2)S(=O)(=O)NC1c1ccc(Br)cc1F (centres undefined)	10µM*	-29.1%	1.4%	0.9%
COc1cc(C#Cc2ccc3cc(CCO)oc(=O)c3c2)cc(OC)c1	32.6%	7.08µM*	?	21.8%
O=C(O)C1=C(CSc2nnnn2CS(=O)(=O)O)CS[C@@H]2[C@H](NC(=O)[C@H](O)c3ccccc3)C(=O)N12	.	.	1.5%	.
CN(Cc1ccccc1)C(=O)c1ccc2c(c1)OCO2	5.3%	16.8%	12.0%	5.5%
SMILES	GLP-1R inv ag	BRCA1 expr act	GLP-1R agonist	HEK293 tox
COc1ccc(NC(=O)C2(C)Cc3c(-c4cccc(C(N)=O)c4)ccnc3O2)cn1 (centres undefined)	?	-22.9%	22.6%	-23.3%
CN(/N=C/c1cc(Cl)cc(Cl)c1O)c1c(Cl)cccc1[N+](=O)[O-]	8.91µM*	-61.1%	8.7%	-1.8%
CC(=O)Nc1ccc(C(=O)COC(=O)c2cccs2)c(F)c1	-0.5%	14.1µM*	-0.1%	-21.9%
Cc1nc([N+](=O)[O-])c(Br)n1Cc1ccc(Cl)c(Cl)c1	10µM*	-76.0%	1.4%	10µM*
CN(CC1(C)CCCO1)S(=O)(=O)c1ccc(Cl)c(S(N)(=O)=O)c1 (centres undefined)	.	.	-2.3%	.
COc1ccc(C(=O)NCCCNC(=O)c2ccc(C)nc2)cc1	5.0%	-10.4%	-0.5%	-22.8%
C(=Nc1ccc(/C=C/c2ccnc3ccccc23)cc1)c1ccc2c(c1)OCO2	.	14.6%	.	.
COc1cccc(-c2cnc3c(NC=O)cc(-c4ccc(OC)cc4OC)cn23)c1	0.794µM*	-65.4%	?	-36.5%
CCN(CC)S(=O)(=O)c1ccc(N2CCN(c3ccccc3OC)CC2)c(N)c1	10µM*	-52.4%	4.4%	-1.2%
CSCC[C@H](NC(=O)N1CCn2c1nc1ccccc12)C(=O)NCc1ccc(F)cc1	?	-37.5%	-1.3%	-4.0%
CC1CCCN(c2ccc3nncn3n2)C1 (centres undefined)	11.3%	-3.5%	4.0%	-2.4%
COc1cccc([C@@H]2Oc3ccc(Br)cc3C(=O)[C@H]2OC(=O)NC2CCCC2)c1	11.2µM*	-48.0%	-3.5%	0.4%
Nc1ccccc1/C=C/c1ccnc2ccccc12	.	0.0%	.	.
O=C(Nc1ccc(Cl)cn1)c1ccc(COc2ccccc2Br)o1	?	11.2µM*	13.6%	16.1%
Cc1ncc(C[n+]2csc(CCOP(=O)(O)OP(=O)(O)O)c2C)c(N)n1	.	.	0.9%	.
CCCc1ccc(OC(=O)CSc2nnc(-c3cccs3)o2)cc1	-0.1%	.	.	6.9%
NS(=O)(=O)c1ccc(CNc2ccc3ccccc3n2)cc1	3.0%	8.91µM*	0.2%	13.7%
CC(=O)c1c(C)[nH]c(C(=O)Nc2ccc(C)c(S(=O)(=O)Nc3ccc(C)cc3C)c2)c1C	2.51µM*	-84.7%	-1.8%	?
COc1cccc(NC(=S)Nc2ccc(O)cc2)c1	10.5%	38.4%	-2.7%	5.4%
OC(C[n+]1ccccc1Cl)c1ccccc1 (centres undefined)	.	16.8%	.	.
CCCN(CCC)c1nc(N)nc(-c2cc(Cl)ccc2OC)n1	8.91µM*	-30.9%	22.5%	-17.8%
CC(=O)c1c(C)[nH]c(C(=O)Nc2nc(C)cs2)c1C	2.24µM*	-54.3%	-1.3%	-2.2%
Cc1ccnc(NC(=O)/C=C/c2ccccc2Cl)c1	10µM*	?	-0.3%	5.5%
CC(C)(C)NC(=O)CSc1nc(O)cc(=O)[nH]1	4.6%	-17.7%	-1.3%	-6.9%
CC(C)CC(=O)Nc1cccc(-c2csc(-c3ccccc3)n2)c1	10µM*	-35.3%	1.9%	-7.4%
CC(C)CN(/C=N/c1sc2c(c1C#N)CCCCC2)CC(C)C	?	-10.5%	-7.0%	-12.9%
O=[N+]([O-])c1ccc(-[n+]2ccc3ccccc3c2)c([N+](=O)[O-])c1	?	-81.0%	-9.6%	12.6µM*
